# Screens deposited in PubChem BioAssay by National Center for Advancing Translational Sciences (NCATS).
# Rab9 promoter act – Rab9 promoter activation | Huh7 Rab9 promoter-luciferase reporter, luminescence, 24 h | Potency, µM (doses to about 9.22 µM), for the others: at the top dose activation, negative = inhibition, hits mostly activators | hit rate 2.8% among 320,000; note: % of control where 0% means no effect; nearly all actives have a fitted effect of over 60% in size
#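 Promoter activation is measured as luciferase luminescence in Huh7 cells stably transfected with a Rab9 promoter–luciferase construct, following 24 h compound exposure at 37 °C and 10 min reagent incubation at ambient temperature.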
# FLuc counter – counter-screen for miR-21 project: firefly luciferase inhibitors or activators | purified FLuc, Km substrates, luminescence inhibition | Potency, µM (top dose mostly 57.5 µM), inactives show top-dose activity change, negative = inhibition, hits mostly inhibitors | hit rate 6.9% among 360,000 | P08659;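 note: plate controls were vehicle for no effect and reference inhibitor for full effect; nearly all actives have a fitted effect of over 55% in size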
# Target sequence (P08659 whole entry, looked up): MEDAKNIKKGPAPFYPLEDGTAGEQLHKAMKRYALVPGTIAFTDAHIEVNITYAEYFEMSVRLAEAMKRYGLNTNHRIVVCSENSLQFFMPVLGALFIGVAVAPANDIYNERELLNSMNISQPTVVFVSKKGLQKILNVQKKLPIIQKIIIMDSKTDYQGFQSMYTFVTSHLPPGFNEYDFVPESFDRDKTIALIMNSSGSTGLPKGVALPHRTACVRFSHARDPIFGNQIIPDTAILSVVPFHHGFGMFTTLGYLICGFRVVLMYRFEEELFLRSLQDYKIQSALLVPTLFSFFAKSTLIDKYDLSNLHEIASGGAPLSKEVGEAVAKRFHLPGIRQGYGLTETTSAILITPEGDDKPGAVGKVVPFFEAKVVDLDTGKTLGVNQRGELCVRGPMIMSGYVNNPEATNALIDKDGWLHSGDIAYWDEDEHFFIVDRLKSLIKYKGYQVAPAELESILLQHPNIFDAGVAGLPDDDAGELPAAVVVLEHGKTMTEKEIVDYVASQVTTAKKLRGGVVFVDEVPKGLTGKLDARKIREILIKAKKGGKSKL
#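 Biochemical qHTS of compounds, final roughly 60 µM downward over six points, against 10 nM purified firefly luciferase using Km concentrations of substrates (10 uM D-luciferin, 10 uM ATP) in Tris acetate pH 7.5 buffer; luminescence output.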
# SMN2 splice up – enhancers of SMN2 splice variant expression; HEK293 SMN2-luciferase splicing reporter, luminescence, 30-36 h; Potency, µM (series often up to 46.1 µM), without a hit: at the top dose activity change, positive = activation, hits mostly activators; hit rate 2.8% among 210,000; note: % of control where 0% means no effect; nearly all actives have a fitted effect of over 55% in size
#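 HEK293 cells carry an SMN2 […]–luciferase reporter in which exon 7 inclusion puts luciferase in frame. Cells were plated 10-12 h before compound addition, then incubated 30-36 h at 37C. ONE-Glo luminescence was read; sodium butyrate at 4.5 mM final served as control.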
# NPC1 prom act – activates the NPC1 promoter; Huh7 NPC1 promoter luciferase reporter, 24 h; Potency, µM (highest dose often 9.22 µM), without a hit: at the highest dose activation, hits mostly activators; hit rate 2.4% among 320,000; note: % of control where 0% means no effect; nearly all actives have a fitted effect of over 60% in size
#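 Quantitative HTS used a cell-based reporter: Huh7 cells stably bearing the NPC1 promoter upstream of luciferase were treated with compounds for 24 h, and promoter activation was read as luminescence.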
# Luc counter – counter-screen: inhibitors of Kinase-Glo firefly luciferase; hit rate 0.28% among 200,000; Q27757; Kinase-Glo luciferase, ATP luminescence, 8 min; Potency, µM (highest dose often 38.3 µM), inactives show at the top dose activity change, negative = inhibition, most hits filed as inhibitors; note: % is set by controls: 0 for no effect and ±100 for the full control effect; nearly all actives have a fitted effect of over 60% in size
#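 Compounds were added to a substrate mix at pH 7.2 (50 mM imidazole, 10 uM ATP, within the enzyme's linear range), followed by Kinase-Glo detection reagent; luminescence was measured after 8 minutes at ambient temperature.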
# ELG1 genotoxic – inducers of genotoxicity in HEK293T ELG1-luciferase cells; AID 504466; Potency, µM (top dose mostly 46 µM), for inactives: at the highest dose activity change, positive = activation, hits mostly activators; HEK293T ELG1-luciferase reporter, luminescence, 16 h; hit rate 1.3% among 330,000; note: % of control where 0% means no effect; nearly all actives have a fitted effect of over 60% in size
#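 Genotoxicity was scored as increased ELG1-luciferase reporter signal, measured by ONE-Glo luminescence (30 min, room temperature). Compound or vehicle exposure of the HEK293T reporter cells lasted 16 hr at 37°C.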
# * hit, by the source's call; u = inconclusive; x = no result given; ! = not active in a repeat; [ ] = remark or other dose. Shown are actives, neighbours in structure and some others; about 7.4% of the full set was active somewhere. Calls come from the whole dose curve; as a rule, active = well fitted curve in the direction sought with a large enough effect; inconclusive = small, poorly fitted or top-dose-only effect, or another doubt; inactive = no such curve, though single readings can be large; an effect the other way counts as inactive or inconclusive. Potency is the fitted concentration of half-maximal effect.
SMILES,Rab9 promoter act,FLuc counter,SMN2 splice up,NPC1 prom act,Luc counter,ELG1 genotoxic
N#Cc1c(N)nc2c(c1-c1cccc(O)c1)CCCCCC2,2%,0%,7%,-1%,3%,-1%
CCc1[nH]nc(C(=O)N/N=C/c2ccncc2)c1C,3.2µM*,11µM*,x,2.8µM*,x,23µM*
O=C(CN1C(=O)CSc2ccc(S(=O)(=O)N3CCCC3)cc21)NCc1ccc(F)cc1Cl,x,-13%,x,x,x,x
CCc1nnc(NS(=O)(=O)c2ccc(NC(=O)/C=C/c3ccccc3Cl)cc2)s1,-15%,19µM*,9%,0%,3%,0%
O=C(Nc1ccc2c(c1)oc1ccccc12)c1cccnc1,u,6µM*,6%,u,-1%,16%
COc1cc2oc(=O)cc(-c3ccc(-c4ccc(CO)cc4)cc3)c2c(OC)c1OC,x,x,x,x,-5%[39.9 µM],-5%
O=C(NCCc1ccccc1)c1ccc(Cn2c(SCc3ccccc3)nc3cccnc32)cc1,x,6µM*,x,x,x,x
Fc1ccc2nc3[nH]c4ccccc4c3nc2c1,3.2µM*,1.9µM*,16µM*,3.2µM*,-8%,u
COC(=O)CC1C(C)(C)C(OC(C)=O)C2[C@H](OC(C)=O)[C@]34O[C@]2(O)[C@]1(C)C3CC[C@]1(C)C4=CC(=O)OC1c1ccoc1 (some centres undefined),x,x,-48%,x,0%,x
O=C1[C@@H](Oc2ccccc2)[C@@H](c2cnc3ccccc3c2)N1c1ccccc1,x,x,x,x,x,-12%
CCOc1cc(/C=N/Nc2ccccc2Cl)ccc1OCC(=O)O,0%,21µM*,0%,12%,6%,u
CC(=O)Oc1ccc(C(=O)Nc2ccccc2C(=O)Nc2ccc(C(=O)O)cc2)cc1,1%,2.4µM*,x,4%,x,-1%
CNC(=O)Nc1cccc2cccnc12,-5%,5%,x,-2%,x,-1%
CC(NC(=O)CN(c1cccc(C(F)(F)F)c1)S(C)(=O)=O)c1ccccc1 (centres undefined),6%,-1%,x,-6%,x,-6%
Cc1ccc(C(=O)c2coc3cc([N+](=O)[O-])c(O)c([N+](=O)[O-])c23)cc1,1%,u,-7%,0%,-2%,0%
CC1CC(C)(C)Nc2ccc(N=O)cc21 (centres undefined),18%,-11%,-102%,-8%,-4%,12%
COC(=O)c1c(NC(=O)COc2cc(C)c(Cl)c(C)c2)sc2c1CCCC2,x,-1%,2%,x,x,x
CCCCCCNC(=O)c1cc(S(=O)(=O)N2CCc3ccccc32)ccc1F,-6%,-2%,x,-1%,x,0%
COc1ccc(-c2noc(CCC(=O)Nc3ccc4c(c3)OCCO4)n2)cc1,1%,17µM*,-18%,0%,16%,15%
C/C(=N\NC(=O)c1nn(C)c(C)c1Br)c1ccc(NC(=O)c2ccccc2F)cc1,24%,-13%,u,20%,0%,9%
N/C(=N\N=C/c1ccc(F)cc1)N/N=C\c1ccc(F)cc1,-3%,6µM*,x,-1%,x,5%
CC(C)CCSc1nc2ccccc2[nH]1,3.5µM*,11µM*,14µM*,3.5µM*,-9%,u
COc1ccc(-c2cc(-c3c(O)c(OC)c4occc4c3OC)[nH]n2)cc1OC,11%,17µM*,-12%,3%,-3%,-5%
O=C(Oc1ccc(Cl)c2cccnc12)c1cccc([N+](=O)[O-])c1,-3%,u,6%,-2%,-3%,0%
CN(C)c1ccc(NC(=O)c2ccc(N3CCOCC3)nc2)cc1,16%,15µM*,x,22%,x,22%
SMILES,Rab9 promoter act,FLuc counter,SMN2 splice up,NPC1 prom act,Luc counter,ELG1 genotoxic
CSc1ccccc1C(=O)OCC(=O)N1CCCC1=O,-4%,-2%,x,0%,x,2%
C/C(=N\NC(N)=S)C1(C)CC2(CC(C)(C)OC2=O)C(=O)O1 (centres undefined),-3%,0%,x,-4%,x,0%
O=C(Nc1cc(C(F)(F)F)ccc1N1CCOCC1)c1ccccc1F,-6%,3%,9%,-1%,-7%,4%
CCc1ccc(NC(=O)CCc2c(C)nn(-c3ccc(N4CCCCC4)nn3)c2C)cc1,u,12µM*,x,u,x,13%
CCOc1ccc(CCNC(=O)c2c(C)oc3ncnc(N4CCOCC4)c23)cc1,x,5%,x,x,x,x
CCOC(=O)c1c(C)[nH]c(C)c1C(=O)CSc1nnc(-c2ccc(OC(F)F)cc2)o1,1%,5%,-54%,0%,-2%,-4%
O=C(COc1ccc(-c2ccccc2)cc1)N/N=C/c1cc(O)ccc1Br,1%,11µM*,2%[1.84 µM],0%,-3%,0%
CC(C)(C)OC(=O)N1CCC[C@H]1C(=O)N/N=C/c1cccc2nccnc12,0%,17µM*,x,-5%,x,2%
COc1cccc(C(=O)/C=C/Nc2ccc(NC(C)=O)cc2)c1,4µM*,9.5µM*,13µM*,u,-12%,u
CCn1c2ccccc2c2cc(NC(=O)COC(=O)c3ccc(NC(=O)CC#N)cc3)ccc21,-1%,14%,x,-2%,x,23µM*
Cc1ccccc1-c1nc2sc3c(c2c(=O)n1N)CCCC3,23%,6.7µM*,-60%,18%,-2%,2.9µM*
CC(C)(C)c1ccc(C(=O)NCC(=O)OCC(=O)N2CCCC2)cc1,-3%,15µM*,x,-1%,x,0%
CCOC(=O)c1ccccc1NC(=O)Cn1ncc2c1-c1ccccc1OC2,x,-2%,-13%,x,x,x
S=C(N/N=C/c1ccco1)NC1CC2CCC1C2 (centres undefined),u,19µM*,x,u,x,u
CCOc1ccc(-c2cc(CCCC(=O)N3CCN(c4ccc(OC)cc4)CC3)no2)cc1,-1%,u,-36%,0%,0%,0%
COc1ccc(CN(C(=O)c2ccc(C)cc2)c2cccc(N)c2)cc1,1%,-7%,x,-4%,x,-3%
CC(C(=O)O)N1C(=O)/C(=C/C=C/c2ccco2)SC1=S (centres undefined),1%,17µM*,-9%,8%,-3%,0%
